S aureus QS inh: S. aureus quorum sensing inhibition | S. aureus RN6390 RNAIII-GFP reporter, AIP-induced, flow cytometry 3 h | AID 527 | inhibition, % at 2 µM | 0.3% of 24,000 active;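 active = share of bacteria positive for the green fluorescent reporter and its mean brightness both inhibited by 50% or more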
FPRL1 binder: binds the human formylpeptide receptor-like-1 FPRL1; FPRL1-expressing cells, fluorescent ligand binding inhibition, flow cytometry; AID 441; 0.3% of 24,000 active; inhibition, % (concentration not given with the values)
Target sequence (P25090 whole entry, looked up): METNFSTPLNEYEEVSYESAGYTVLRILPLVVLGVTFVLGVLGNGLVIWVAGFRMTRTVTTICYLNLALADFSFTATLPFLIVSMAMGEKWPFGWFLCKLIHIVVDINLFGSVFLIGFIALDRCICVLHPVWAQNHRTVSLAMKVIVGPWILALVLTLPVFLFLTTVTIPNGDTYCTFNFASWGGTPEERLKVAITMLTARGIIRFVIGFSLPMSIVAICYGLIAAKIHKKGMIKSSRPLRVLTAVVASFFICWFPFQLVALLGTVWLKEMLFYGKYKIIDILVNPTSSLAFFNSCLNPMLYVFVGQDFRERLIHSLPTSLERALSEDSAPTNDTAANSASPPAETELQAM
FPR binder: human FPR ligand, with FPRL1 counter-screen; P21462; FPR-expressing cells, fluorescent ligand binding, flow cytometry; inhibition, % (no concentration beside the values); 0.74% of 24,000 active
Prostate diff: promotes differentiation of LNCaP prostate cells | flow cytometry side scatter, 4 d | AID 795 | 0.56% of 24,000 active | side scatter shift, % at 10 µM;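 active = side scatter shift above 30%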;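 also: androgen-responsive LNCaP prostate cancer cells in charcoal-stripped serum medium; higher shift means more granular cells and more differentiation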
A number is an active result; - = inactive. A selection: hits, their analogues and other compounds. The true share with any hit is near 1.7%. Rule as the data show it, unless noted: active = inhibition above about 30%; inconclusive = no clear call, values can overlap the other calls; inactive = below that.

SMILES | S aureus QS inh | FPRL1 binder | FPR binder | Prostate diff
CC1(C)OC(=O)N(Cc2ccco2)C1(C)O (stereo not drawn) | - | - | - | -
CC(CCc1ccco1)NC(=O)c1cc2c(-c3ccccc3F)nn(C)c2s1 (stereo not drawn) | 61 | - | - | -
COc1ccc2cc3cc(C(=O)NCCN4CCN(c5ccccc5F)CC4)oc3nc2c1 | - | - | - | -
O=C(c1ccc(N2CCCCS2(=O)=O)cc1)N1CCN(c2ccc(N3CCOCC3)nn2)CC1 | - | - | - | -
COc1ccc2cc3cc(C(=O)Nc4ccccc4N4CCN(C)CC4)oc3nc2c1 | - | - | - | 62
Cc1cccn2c(=O)c3cc(C(=O)NC4CCCC4)c(=N)n(C4CCCC4)c3nc12 | - | - | - | -
COc1ccc(NC(=O)CCc2ccccc2)cc1NC(=O)c1ccco1 | - | - | - | -
CCOC(=O)C1(CC)NC(c2cccc(F)c2)C2C(=O)N(CC)C(=O)C21 (stereo not drawn) | - | - | - | -
CCOc1ccccc1NC(=O)c1nc[nH]c1C(=O)Nc1ccccc1OCC | - | - | - | 64
CCOC(=O)c1ccc(NC(=O)N2CCN(Cc3cccc(F)c3)CC2)cc1 | - | - | - | -
COc1ccc(CCNC(=O)c2ccc(NS(=O)(=O)c3c(C)noc3C)cc2)cc1OC | - | - | - | -
N=c1c(C(=O)NC2CCCC2)cc2c(=O)n3ccccc3nc2n1C1CCCC1 | - | - | - | 68
CCOc1cc(NC(=O)c2ccco2)c(OCC)cc1NC(=O)CCc1ccc(OC)cc1 | - | - | 33 | -
O=C(NCCN1CCN(c2ccccc2)CC1)c1cccn2c(=O)c3ccccc3nc12 | 80 | - | - | -
COc1cccc(OCC(=O)Nc2c(C(=O)Nc3ccc(OC)cc3OC)oc3ccccc23)c1 | - | - | - | 36
CC(NC(=O)c1ccc(CS(=O)(=O)Cc2ccccc2F)o1)c1ccc2c(c1)OCCO2 (stereo not drawn) | - | - | - | -
CC(=O)NC(Cc1cc(C)ccc1C)C(=O)N1CCN(C(=O)Nc2ccc(C(C)=O)cc2)CC1 (stereo not drawn) | - | - | 35 | -
COc1ccc(NC(=O)c2nc[nH]c2C(=O)Nc2ccccc2C)cc1 | - | - | - | -
COc1ccccc1NC(=O)c1nc[nH]c1C(=O)Nc1ccccc1OC | - | - | - | 35

Screening results from PubChem BioAssay.
